The values that follow come from PubChem BioAssay (NCI).

The panel holds about 83,000 compounds, 20% with a hit somewhere; the sample as a whole holds those more often.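 Activity criterion: percent growth below 10, measured after cells in 96-well plates were exposed to a single compound concentration for 48 hours.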 A number with no mark means an inactive call. The source made the active and inactive calls.

In the first assay the test system is 786-0 renal. As to the kind of experiment: NCI-60 one-dose screen, 48 h (100 = growth as untreated, 0 = no growth, -100 = all killed). Conditions: 10 µM unless noted.
For `CCOC(=O)Nc1ccc2nc(Sc3ccc(Cl)cc3)sc2c1`, the growth is 49.5%.

Consider `COc1cc(C2CC(c3cccc(Nc4ccnc5cc(Cl)ccc45)c3)=NN2C=O)cc(OC)c1OC` (configuration not stated), for which the growth was 11.3%.

For `c1cn2cc(-c3ccc4ncn(C5CCCCC5)c4c3)nc(-c3ccc4c(c3)ncn4C3CCCCC3)c2n1`, the growth was -47.1% (active).

In a further assay the test system is COLO 205 colon. The description is as above. Particulars: 10 µM unless noted.
As for `Clc1nnc2c3ccccc3ccn12`, the growth is 103%.

As to `COc1ccc(-c2nn(C(=O)NCCN(C)C)cc2-c2ccncc2)cc1Cl`, the growth is 25.1%.

As to `CCN1C(=O)N(CC)C2C1NN=c1s/c(=C\c3ccco3)c(=O)n12` (configuration not stated), the growth is -19.8% (active).

Take `CC(C)N(C(=S)SSC(=S)N(C(C)C)C(C)C)C(C)C`: the growth is 112%.

As for `CC(C)=CC[C@@H]1CC2(CC=C(C)C)C(=O)C(OC3(C(=O)c4ccccc4)C(=O)C4(CC=C(C)C)C[C@@H](CC=C(C)C)C(C)(C)C(CC=C(C)C)(C4=O)C3=O)(C(=O)c3ccccc3)C(=O)C(CC=C(C)C)(C2=O)C1(C)C` (some centres not stated), the growth was -22.3% (active).

`CCCCCCCCCCCCCCCC1=NCCN1`: the growth was -70.8% (active).

`COc1cc([N+](=O)[O-])cc(OC)c1OC`: the growth is 127%.

Consider `NNC(=O)CSc1nc2scc(-c3ccccc3)c2c(=O)n1-c1ccccc1`, for which the growth was 107%.

Regarding `C=CCN(CC#N)CC=C`, the growth is 113%.

Turning to `CCOC(=O)Cn1c(-c2nonc2NC(=O)c2ccccc2F)nc2ccccc21`, the growth is 60.1%.

Consider `CCCCCCCOc1cccc(/C=C2\N=C3SCCCN3C2=O)c1`, for which the growth is 92.9%.

In the case of `Cc1c2c(cc3c1[nH]c1ccccc13)C=NCC2`, the growth is 78.2%.

On to `COc1cc(OC)c(Cl)cc1N`, for which the growth is 115%.

In the case of `CS(=O)(=O)c1ccc(C(=O)Nc2ccc(Cl)c(-c3ccccn3)c2)c(Cl)c1`, the growth is 6.45% (active).

On to `Cc1cc([N+](=O)[O-])c(C)cc1N`, for which the growth was 121%.

Regarding `COc1cnc2c(c1)C(=O)c1c-2n(CCCN2CCNCC2)c(=O)c2cc(Cl)ccc12`, the growth is 22.7%.

As for `COc1cc(/C=C2\CN(C(=O)OC(C)(C)C)C/C(=C\c3ccc(O)c(OC)c3)C2=O)ccc1O`, the growth is 110%.

For `CCN1C(=O)C(C)C=C(C)C=C1C` (configuration not stated), the growth is 104%.

Consider `COCc1nc(NS(=O)(=O)c2ccc(N)cc2)nc(C)c1Br`, for which the growth was 108%.

For `O=c1c2cc(Br)cc(Br)c2nc(-c2ccc(Cl)cc2)n1/N=C\c1ccccc1F`, the growth was 66.3%.

Take `CCCCCCCCCCCCCC1=NC(C)(C)CN1C(C)C`: the growth was -62.9% (active).

Regarding `CCC(=O)OCc1ccc(OC)cc1`, the growth was 113%.

`Fc1ccc(-c2cnc3nonc3n2)c(F)c1`: the growth is 92.5%.

`O=S(=O)(Nc1ccc2ccccc2c1)N1CCCCC1`: the growth is 69.9%.

On to `CCn1c(Cc2ccccc2Nc2c(Cl)cccc2Cl)nnc1SCC(=O)Nc1cccc(OC)c1`, for which the growth was 96.4%.

With `CCN(CC)CC(=O)Nc1c(C)ccc(N)c1C`, the growth was 97.6%.

In the case of `C=C1C[C@@]2(C)C(CC[C@]3(C)C2CC=C2C4CC(C)(C)C[C@@H](OC(=O)/C(C)=C\C)[C@]4(C(=O)O)CC[C@]23C)C(C)(C)C1=O` (some centres not stated), the growth was -11.2% (active).

On to `C=C1C(=O)O[C@H]2[C@H]1CC/C(COC(=O)NCc1cccc(OC)c1)=C\CC[C@@]1(C)O[C@@H]21`, for which the growth was -71.3% (active).

With `CCCCOc1nc2ccccc2cc1/C=C/c1cc(/C=C/c2cc3ccccc3nc2OCCCC)n(-c2ccccc2)n1`, the growth was 99.6%.

In the case of `CCCCc1nc(Cl)c(C2CC(c3ccc(S(N)(=O)=O)cc3)=NN2c2cc(Cl)cc(Cl)c2)[nH]1` (configuration not stated), the growth is 32.2%.

Take `O=C(N/N=C\c1cc(Br)ccc1O)c1ccncc1`: the growth is 7.89% (active).

Consider `CC(C)C/C=C/C=C/C(=O)N[C@@H](CC(N)=O)C(=O)N[C@@H]1C(=O)N[C@H](c2ccc(O)cc2)C(=O)N[C@H](CCCN)C(=O)N[C@H]([C@@H](C)O)C(=O)N[C@H](c2ccc(O)cc2)C(=O)N[C@H](c2ccc(O)cc2)C(=O)N[C@H]([C@H](C)O)C(=O)N[C@H](Cc2ccccc2)C(=O)N[C@H](CCCN)C(=O)N[C@H](c2ccc(O[C@H]3O[C@@H](CO)[C@@H](O)[C@@H](O)[C@H]3O[C@@H]3O[C@H](CO)[C@H](O)[C@H](O)[C@@H]3O)cc2)C(=O)N[C@H]([C@H](C)O)C(=O)N[C@H](c2ccc(O)cc2)C(=O)NCC(=O)N[C@H](CC(C)C)C(=O)N[C@H](C)C(=O)N[C@H](c2ccc(O)c(Cl)c2)C(=O)O[C@@H]1C(N)=O`, for which the growth is 101%.

Consider `CN(C)c1ccc(/C=C\c2cccc[n+]2C)cc1`, for which the growth is -35.6% (active).

Consider `COC(=O)CSc1ccc(Cl)cc1`, for which the growth is 108%.

For the compound `S=C(S)Oc1cccc2cccnc12`, the growth is 111%.

On to `O=C1NN(C(=O)c2ccccc2)C(c2ccc(Cl)c(Cl)c2)=C/C1=C\c1ccccc1[N+](=O)[O-]`, for which the growth is -79.4% [6.75 µM] (active).

For the compound `CCOC(=O)Nc1ccc2nc(Sc3ccc(Cl)cc3)sc2c1`, the growth was -26.4% (active).

`COc1cc(C2CC(c3cccc(Nc4ccnc5cc(Cl)ccc45)c3)=NN2C=O)cc(OC)c1OC` (configuration not stated): the growth is -22.6% (active).

Regarding `c1cn2cc(-c3ccc4ncn(C5CCCCC5)c4c3)nc(-c3ccc4c(c3)ncn4C3CCCCC3)c2n1`, the growth is -64.4% (active).
